Relative cell viability data for 26 compounds are collected here from the supplement of paper PMC9588786.

Structures can show the parent of a compound that is named as a salt. ± gives the standard deviation of the averaged measurements.
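Further: viability read as CCK-8 absorbance at 450 nm in cells co-exposed to the GPX4 inhibitor RSL3, relative to a 0.01% DMSO vehicle control.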

The assay concerns HT-1080. The experiment in a line: relative cell viability with RSL3 co-treatment (fraction of control); higher = stronger protection from RSL3-induced ferroptosis (higher viability). To be noted: 10 µM.
With `Cn1c(Nc2ccc(C(F)(F)F)cc2)nc2cc(Oc3ccnc(-c4ncc(C(F)(F)F)[nH]4)c3)ccc21`, the relative cell viability worked out at 0.593 ± 0.091.

For the compound `O=C(O)C(Cc1ccccc1[N+](=O)[O-])=NNc1nc(-c2ccc(Cl)c(Cl)c2)cs1` (mixture of isomers), the relative cell viability was found to be 1.27 ± 0.046.

On to `Cn1cc(-c2ccc3nnc(C(F)(F)c4ccc5ncccc5c4)n3n2)cn1`, for which the relative cell viability was 0.743 ± 0.04.

On to `O=C1NC(=O)/C(=C/c2ccc3c(c2)OC(F)(F)O3)S1`, for which the relative cell viability stood at 0.82 ± 0.07.

In the case of `O=C1Nc2ccccc2/C1=C1/Nc2ccccc2C1=O` [Indirubin], the relative cell viability is 0.75 ± 0.066.

With `Cc1c(NC(=O)c2ccc(C(C)(C)C)cc2)cccc1-c1cn(C)c(=O)c(Nc2ccc(C(=O)N3CCOCC3)cc2)n1`, the relative cell viability worked out at 0.647 ± 0.1.

Consider `CNc1nc(Nc2cn(C(C)(C)C#N)nc2C)ncc1C(F)(F)F`, for which the relative cell viability was determined as 0.757 ± 0.1.

For `COc1ccc(-c2cc3c(C)nc(N)nc3n([C@H]3CC[C@H](OCCO)CC3)c2=O)cn1`, the relative cell viability was found to be 0.597 ± 0.16.

In the case of `Cc1csc(-c2nnc(Nc3ccc(Oc4ncccc4-c4ccnc(N)n4)cc3)c3ccccc23)c1`, the relative cell viability worked out at 0.56 ± 0.087.

`O=C1NC(=O)/C(=C/c2cccc(C(F)(F)F)c2)S1`: the relative cell viability is 0.807 ± 0.015.

Consider `CCCCCCCCc1ccc(CCC(N)(CO)CO)cc1` [Fingolimod (FTY720) HCl], for which the relative cell viability was 0.253 ± 0.1.

Consider `CCOc1ccn(-c2ccc(F)cc2)c(=O)c1C(=O)Nc1ccc(Oc2ccnc(N)c2Cl)c(F)c1`, for which the relative cell viability came to 0.51 ± 0.092.

In the case of `OCCn1cc(-c2cnc3nnn(Cc4ccc5ncccc5c4)c3n2)cn1`, the relative cell viability came to 0.813 ± 0.09.

Consider `CC(C)(C)c1cc(NC(=O)Nc2ccc(-c3cn4c(n3)sc3cc(OCCN5CCOCC5)ccc34)cc2)no1` [Quizartinib (AC220)], for which the relative cell viability was 0.473 ± 0.04.

In the case of `Cc1ccc(Nc2nccc(N(C)c3ccc4c(C)n(C)nc4c3)n2)cc1S(N)(=O)=O` [Pazopanib], the relative cell viability was 0.71 ± 0.12.

`C[C@H](Nc1ncnc2[nH]cnc12)c1cc2ccc(F)cc2nc1-c1ccccn1`: the relative cell viability came to 0.59 ± 0.18.

As to `Cn1cnc2c(F)c(Nc3ccc(Br)cc3Cl)c(C(=O)NOCCO)cc21` [Selumetinib (AZD6244)], the relative cell viability came out at 0.807 ± 0.015.

For the compound `Cc1[nH]c(/C=C2\C(=O)Nc3ccc(S(=O)(=O)Cc4c(Cl)cccc4Cl)cc32)c(C)c1C(=O)N1CCC[C@@H]1CN1CCCC1`, the relative cell viability amounted to 0.19 ± 0.046.

Take `O=c1c(-c2ccc(O)cc2)coc2cc(O)cc(O)c12` [Genistein]: the relative cell viability was determined as 0.76 ± 0.07.

For the compound `CCCS(=O)(=O)Nc1ccc(F)c(C(=O)c2c[nH]c3ncc(Cl)cc23)c1F`, the relative cell viability came out at 0.64 ± 0.036.

In the case of `O=C(Nc1cc(C(F)(F)F)cc(C(F)(F)F)c1)c1cc(Cl)ccc1O`, the relative cell viability is 0.537 ± 0.06.

Turning to `CC(C)(C)c1cc(/C=C(\C#N)C(N)=S)cc(C(C)(C)C)c1O` [Tyrphostin AG 879], the relative cell viability is 0.69 ± 0.017.

Turning to `c1cc(-c2cnn3cc(-c4ccc(OCCN5CCCCC5)cc4)cnc23)ccn1` [Dorsomorphin 2HCl], the relative cell viability worked out at 0.463 ± 0.18.

`O=C(NCc1cccc(O)c1)Nc1nc(-c2ccncc2)cs1`: the relative cell viability was 0.77 ± 0.05.

As for `CCCCOc1c(C(=O)c2c(F)cc(C)cc2F)c[nH]c2nncc1-2`, the relative cell viability was 0.903 ± 0.24.

For `CCN1/C(=C/C(C)=O)Sc2ccc(OC)cc21`, the relative cell viability worked out at 0.76 ± 0.1.
